TDP1 cell CPT = DT40-hTDP1 cell growth loss with CPT. chicken DT40 Tdp1-/-;hTDP1 cells + 20 nM CPT, ATP luminescence, 48 h. Potency, µM (top dose mostly 46.2 µM), hits mostly inhibitors. 420,000 tested, 12% active. AID 686979; further: nearly all actives have a fitted effect of over 55% in size
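Chicken DT40 Tdp1-/- cells complemented with human TDP1, 400 cells/well, exposed to compounds plus 20 nM camptothecin for at least 48 h at 37 C; viability read as ATP content by CellTiter-Glo luminescence.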
IL1B secr inh = inflammasome signaling inhibition, IL-1 beta readout; 360,000 tested, 4.7% active; THP-1 LPS/ATP IL-1B secretion, AlphaLISA, 16 h; hits give low values; activity change, % at 57.5 µM; in the data active means activity change below about -50%; inconclusive means mostly about -30% to -49%
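Secreted IL-1B measured by AlphaLISA bead assay after 16 h compound exposure of THP-1 cells; compounds (final up to 57.5 uM) added 1 h before LPS (250 ng/mL) and ATP (1.25 mM) stimulation; lower signal means less secretion.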
ELG1 repair inh = inhibitors of ELG1-dependent DNA repair in HEK293T cells | HEK293T ELG1-luciferase reporter, luminescence, 16 h; DNA damage induced by 5-fluorouridine | Potency, µM (doses to about 46.1 µM), actives largely listed as inhibitors | 330,000 tested, 2.3% active | AID 504467; further: nearly all actives have a fitted effect of over 55% in size
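Reporter activity after DNA damage by 5-fluorouridine is monitored. Compound-treated cells incubate 16 hr at 37 °C, then ONE-Glo is added for 30 min before luminescence reading.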
TDP1 cell noCPT = qHTS for Inhibitors of human tyrosyl-DNA phosphodiesterase 1 (TDP1): qHTS in cells in absence of CPT | AID 686978, 2013 | 420,000 tested, 15% active | DT40 Tdp1-/- hTDP1 cells, no CPT, ATP luminescence, 48 h | Potency, µM (top dose mostly 46.2 µM), hits mostly inhibitors; further: nearly all actives have a fitted effect of over 55% in size
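No-CPT arm: Tdp1-/-;hTDP1 DT40 cells (400/well) plus compounds, incubated ≥48 hr at 37 °C. Readout CellTiter-Glo luminescence.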
RORgamma inh = blocks mouse ROR gamma transcriptional activity | P51450 | Drosophila S2 Gal4-RORgamma UAS-luciferase reporter, 20 h | Potency, µM (titrated, usually from 53.6 µM), actives largely listed as inhibitors | 310,000 tested, 5.4% active | AID 2551; further: nearly all actives have a fitted effect of over 60% in size
Target sequence (P51450 whole entry, looked up, the tested form may be a part): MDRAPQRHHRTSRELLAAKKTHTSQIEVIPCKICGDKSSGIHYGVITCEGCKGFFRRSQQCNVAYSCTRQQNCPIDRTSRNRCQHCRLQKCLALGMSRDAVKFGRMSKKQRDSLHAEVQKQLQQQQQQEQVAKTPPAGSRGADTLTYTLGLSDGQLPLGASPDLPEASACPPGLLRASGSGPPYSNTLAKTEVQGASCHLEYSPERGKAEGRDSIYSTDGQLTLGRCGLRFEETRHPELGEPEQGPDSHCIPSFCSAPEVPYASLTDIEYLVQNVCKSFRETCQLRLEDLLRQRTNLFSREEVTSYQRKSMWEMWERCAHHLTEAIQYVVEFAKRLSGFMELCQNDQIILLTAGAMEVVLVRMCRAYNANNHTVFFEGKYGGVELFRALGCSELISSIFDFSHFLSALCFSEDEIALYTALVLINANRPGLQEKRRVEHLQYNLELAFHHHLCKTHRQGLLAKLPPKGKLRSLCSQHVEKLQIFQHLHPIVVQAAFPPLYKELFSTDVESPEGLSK
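A Gal4/UAS one-hybrid system in insect cells: metallothionein-promoter Gal4–ROR gamma fusion plus Photinus luciferase reporter. Copper sulfate 700 uM final, 20 hr ambient incubation, luminescent detection after 10 min with reagent.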
VP16 counter = inhibits Gal4-VP16 luciferase reporter, ROR gamma counter-screen; 310,000 tested, 3.5% active; Potency, µM (top dose mostly 53.6 µM), most hits filed as inhibitors; Drosophila S2 Gal4-VP16 UAS-luciferase, luminescence, 20 h; AID 2546;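 further: Gal4-VP16 expression switched on by copper sulfate through the metallothionein promoter; nearly all actives have a fitted effect of over 50% in size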
Hits are given with their value; 0 = inactive; ? = inconclusive; - = not tested or not shown; [ ] = dose if it differs, or a comment. This is a sample that favours compounds with a hit; in the whole collection about 21% have one here. Unless noted, the call rests on the fitted dose curve; in most records, active means well fitted curve in the direction sought with a large enough effect; inconclusive means small, poorly fitted or top-dose-only effect, or another doubt; inactive means no such curve, though single readings can be large; an effect the other way counts as inactive or inconclusive.

SMILES	TDP1 cell CPT	IL1B secr inh	ELG1 repair inh	TDP1 cell noCPT	RORgamma inh	VP16 counter
CCCSc1ncc(Cl)c(C(=O)Nc2c(C(=O)c3ccc(F)cc3)oc3ccccc23)n1	0	-	-	0	-	-
CC(C(=O)Nc1ccc(Cl)cc1)N1C(=O)NC2(CCCC2)C1=O (stereo not drawn)	?	0	0	21µM	0	0
COc1ccccc1OCCn1nc2ccccc2c1OC	0	0	-	?	-	-
COc1ccc(-c2nnc(-c3ccc(N)cc3)o2)cc1	0	0	?	0	0	0
Cc1ccc(C(=O)NCCNC(=O)COc2ccc(Cl)cc2)cn1	0	0	0	0	0	0
COc1ccccc1CNC(=O)CSc1nc2nc(C)c(Cc3ccccc3C)c(C)n2n1	15µM	-	-	5.2µM	-	-
C/C(=N\NC(=O)c1cccc(N/N=C(\C)c2cc(O)ccc2O)c1)c1cc(O)ccc1O	12µM	0	16µM	16µM	6.3µM	?
COc1ccc2c(C)c(CC(=O)NCCc3ccccc3)c(=O)oc2c1OC	0	-	-	0	-	-
COc1ccccc1N1CCN(C(=O)c2cccc(Oc3ccccc3)c2)CC1	0	0	0	0	0	0
CCOc1cc(NC(=O)c2ccco2)c(OCC)cc1NC(=O)Cc1ccc(OC)c(OC)c1	?	0	0	8.2µM	0	0
Cn1c(=O)oc2cc(S(=O)(=O)N3CCCC(C(=O)N4CCn5c4nc4ccccc45)C3)ccc21 (stereo not drawn)	-	-	?	-	0	0
CC(C)CNc1ncnc2onc(-c3ccc(Cl)cc3)c12	0	-	-	0	-	-
CCOc1ccc(OCCC(=O)OCC(=O)NCc2ccc(Cl)cc2)cc1	0	0	?	0	-	-
O=C(O)C(Cc1ccccc1N(CCO)CCO)N1C(=O)c2ccccc2C1=O (stereo not drawn)	0	0	-	0	-	-
Cc1ccc2c(c1)N(CC(=O)NCC(C)c1ccccc1)C(=O)c1cccnc1O2 (stereo not drawn)	0	0	0	?	0	0
COc1ccc(NC(=O)c2ccccc2SC)cc1OC	0	0	?	0	0	0
CC(C)c1ccc(-n2c(-c3ccccc3)c[n+]3c2CCc2ccccc2-3)cc1	0.0073µM	-114	2.3µM	0.033µM	4.5µM	3.5µM
O=C(CSc1n[nH]c(=O)n1-c1cccnc1)Nc1ccccc1Cl	0	0	0	0	0	0
Cc1ccc(C)c(N2CCN(C(=O)Cc3cn(C)c4ccccc34)CC2)c1	?	0	0	?	0	0
O=[N+]([O-])c1ccc(/C=N/NC(=S)Nc2ccccc2F)o1	0	0	?	?	7.1µM	7.9µM
O=C(NN=C1CCN(Cc2ccccc2)CC1)c1cc2ccccc2cc1O	0	0	0	0	0	0
c1ncc(-c2ccoc2)c(NC2CC2)n1	0	-	-	0	0	0
CCOc1ccccc1C(=O)OCC(=O)Nc1cccc(S(=O)(=O)N2CCCC2)c1	21µM	0	?	21µM	-	-
Cc1c(C(=O)NCc2ccc3c(c2)OCCO3)sc(=O)n1Cc1ccccc1C#N	?	0	-	16µM	-	-
CN(CC(=O)Nc1ccc(Cl)c(C(F)(F)F)c1)C(=O)c1cnccn1	?	0	0	?	-	-
SMILES	TDP1 cell CPT	IL1B secr inh	ELG1 repair inh	TDP1 cell noCPT	RORgamma inh	VP16 counter
O=C(NC1CCN(Cc2ccccc2)CC1)c1ccc2c(c1)OCCCO2	0	0	0	0	0	0
O=C(NCCSCc1ccccc1)C1CCN(S(=O)(=O)Cc2ccccc2)CC1	0	-	-	0	-	-
Cc1cc(Br)cc(Br)c1OCC(=O)NNC(=O)Nc1ccccc1	0	0	-	0	-	-
Clc1cccc(N/N=C(\Cc2nc3ccccc3[nH]2)c2ccccc2)c1	?	-104.0	?	?	17.8µM	0
C[C@@H](NC(=O)c1nc[nH]c1C(=O)NCc1ccc(CNC(=O)OC(C)(C)C)cc1)c1ccccc1	?	0	?	23µM	-	-
S=c1nc2ccccc2c2nc(-c3ccccc3Cl)[nH]n12	3.3µM	0	?	3.7µM	0.35µM	1.6µM
CCN(CC(=O)Nc1c(F)cccc1F)C(=O)c1nn(C)c(=O)c2ccccc12	0	0	0	0	-	-
Cc1cccc(N/C=C/C(=O)c2ccc(Cl)cc2)c1	0	0	?	0	3.2µM	?
CCOC(=O)C1(CC2CC2)CCN(Cc2cnc(-c3ccc(OC)cc3)nc2)CC1	?	0	?	16µM	0	0
COc1ccc(N(CC(=O)N2CCN(c3ccc(Cl)cc3)CC2)S(=O)(=O)c2c(C)n[nH]c2C)cc1	?	-62	?	?	?	0
CC(=O)N/C(=C/c1ccccc1)c1ccncc1	7.94µM	-	-	11.2µM	-	-
COc1ccccc1NC(C)C(=O)Nc1ccc(C(C)=O)cc1 (stereo not drawn)	?	0	0	20.6µM	0	0
CCCN(C(=O)c1cc2c(=O)oc3ccccc3c2s1)c1ccccc1C	18.4µM	-	-	?	-	-
CCOC(=O)c1cc(NC(=O)c2ccccc2)c(=O)oc1C(F)(F)F	0	0	?	0	0	0
COc1cccc(CNC(=O)c2cc(S(=O)(=O)N3CCCCC3)ccc2C)c1	0	0	-	?	-	-
CCCCN1CCCc2cc(CN(CCCN3CCOCC3)C(=O)Nc3ccc(CC)cc3)ccc21	?	-	-	21µM	-	-
COc1ccccc1CN1CC(C(=O)NCCN2CCOC2=O)CCC1=O (stereo not drawn)	0	0	0	0	0	0
Cc1cc2nc3c(=O)[nH]c(=S)[nH]c3nc2cc1NC(=O)C(F)(F)F	?	0	?	?	0	0
O=C(CCCN1C(=O)/C(=C/c2cccs2)SC1=S)Nc1ccc(O)c(C(=O)O)c1	-	-	0	-	0	?
CCOC(=O)N(C)c1c(CC)nc2c(OCc3ccccc3C)cccn12	?	0	-	14.6µM	-	-
CSCCC(NC(=O)c1ccco1)C(=O)OCC(=O)N1c2ccccc2NC(=O)C1(C)C (stereo not drawn)	0	0	0	0	-	-
CCn1c(SCC(=O)N2CCCc3ccccc32)nnc1-c1c[nH]c2ccccc12	?	0	?	?	?	0
c1ccc2c(c1)CCNC2c1ccncc1 (stereo not drawn)	0	0	?	0	0	0
